# SKKanGAS inh: S. pyogenes SKKanGAS growth inhibitors in kanamycin, primary screen, streptokinase expression inhibitor project, SKKanGAS strain, BacTiter-Glo luminescence; 6 h; inhibition, % at 7.5 µM; 300,000 compounds, 1.3% hits; AID 1662, 2009;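 active means mean replicate score, as percent of positive control median, at least 50; inconclusive means mean below 50 but one replicate at or above 50; inactive means mean and every replicate below 50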;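 further: strain carries kanamycin resistance gene driven by streptokinase promoter and grows in 40 µg/ml kanamycin; loss of luminescence reflects streptokinase promoter inhibition or plain growth inhibition; 0% = median of DMSO wells and 100% = positive control at its reference dose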
# PP5 inh: PP5 phosphatase inhibitors, primary screen, biochemical, fluorescence | Serine/threonine-protein phosphatase 5 (Homo sapiens), P53041 | purified PP5c, OMFP substrate fluorescence | inhibition, % at 6.7 µM | 320,000 compounds, 0.18% hits;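 active means inhibition above the campaign's mean inhibition across all tested compounds plus 3 SD, cut at about 9.5% in these data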;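 further: 0% = DMSO only and 100% = 100 µM cantharidin control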
# IDE act: human IDE activators in live cells, primary screen, fluorescence polarization, HEK cells, FAbeta-B substrate; 340,000 compounds, 0.073% hits; activation, % at 5.96 µM; Insulin-degrading enzyme (Homo sapiens), P14735; FAbeta-B cleavage; 0% vehicle, 100% cell-free pure enzyme wells;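 active means activation above the mean of all tested compounds plus 3 SD, set per screening campaign, cut at about 17% in these data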
# IDE inh: human IDE inhibitors in live cells, primary screen, fluorescence polarization, HEK cells, FAbetaB substrate; 320,000 compounds, 0.41% hits; FAbetaB cleavage; inhibition, % at 5.59 µM; Insulin-degrading enzyme (Homo sapiens), P14735;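 active means percent inhibition above the average of all tested compounds plus 3 SD, set per screening campaign, cut at about 16% in these data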;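 further: IDE supplied by intact live HEK cells; FP after avidin binding of uncleaved biotin substrate so inhibition keeps polarization high; 0% = DMSO wells and 100% = 60 µM reference IDE inhibitor Ii1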
# PP1 counter: PP1-alpha phosphatase inhibitors, primary screen, counter-screen for PP5 inhibitor project, biochemical, fluorescence, OMFP substrate, single point. Serine/threonine-protein phosphatase PP1-alpha catalytic subunit (Homo sapiens), P62136. inhibition, % at 6.7 µM. purified PP1alpha. 320,000 compounds, 0.9% hits. AID 2235, 2010;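 active means inhibition above the mean inhibition of all tested compounds plus 3 SD, computed separately for each screening campaign, cut at about 15% in these data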
# Target sequence (P62136 whole entry, looked up): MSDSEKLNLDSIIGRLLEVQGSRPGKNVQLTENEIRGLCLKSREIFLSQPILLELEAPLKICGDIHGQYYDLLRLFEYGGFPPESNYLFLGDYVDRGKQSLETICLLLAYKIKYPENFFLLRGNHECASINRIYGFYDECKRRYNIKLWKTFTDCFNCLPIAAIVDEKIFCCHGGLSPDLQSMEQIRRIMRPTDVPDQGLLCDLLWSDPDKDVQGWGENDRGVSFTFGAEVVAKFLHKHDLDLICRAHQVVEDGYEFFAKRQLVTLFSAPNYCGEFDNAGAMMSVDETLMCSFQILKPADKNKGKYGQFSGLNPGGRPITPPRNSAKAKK
# Exocytosis inh: LAMP-1 surface exposure blockers, TALL-104 cells – cell-based, flow cytometry, MLPCN library, primary screen; TALL-104 LAMP-1 surface exposure; cells stimulated with thapsigargin and PMA; inhibition, % at 10 µM; 360,000 compounds, 0.66% hits;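 active means inhibition above about 55%, limit read from the data; inconclusive means no clear call, values can overlap the other calls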
# Exocytosis CP01: inhibitors of lytic granule exocytosis, confirmation, TALL-104 cells, flow cytometry, Cherry Pick01; shares compounds with Exocytosis inh; LAMP-1 externalization; stimulated with PMA plus thapsigargin; inhibition, % at 10 µM; 1,500 compounds, 11% hits; in the data active means inhibition above about 60%;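 further: 0% = stimulated vehicle wells and 100% = unstimulated wells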
# * hit, by the source's call; ? = inconclusive; . = no result given. Only some compounds are listed: those with a hit (about 2.8% of all), similar ones and a draw of the others.
SMILES,SKKanGAS inh,PP5 inh,IDE act,IDE inh,PP1 counter,Exocytosis inh,Exocytosis CP01
O=C(NNC(=O)c1ccccc1OCc1ccccc1)c1ccccc1O,35,.,1,.,.,-5,.
CN(C)CCCN(C(=O)CCSc1ccccc1)c1nc2cc3c(cc2s1)OCO3,-6,3,43*,3,8,60*,70*
C=CCn1c(=NC(=O)c2cccs2)sc2cccc(OC)c21,15,0,-3,-2,0,39,.
O=C(NCCCN1CCCC1=O)C1CCCO1 (stereo not given),-7,0,5,0,0,-4,.
CN(c1ccccc1)S(=O)(=O)c1ccc2ccccc2c1,24,2,1,4,11,65*,-4
Oc1ccc2nnc3c(Br)cnn3c2c1,-2,1,-6,15,-5,-1,.
Cc1ccc(C(c2nnnn2Cc2cccs2)N2CCN(Cc3ccc4c(c3)OCO4)CC2)cc1 (stereo not given),1,3,10,2,0,60*,9
CCOc1ccc(C2/C(=C(\O)c3ccc(OC)c(OC)c3)C(=O)C(=O)N2c2cc(C)on2)cc1OC (stereo not given),7,0,2,0,0,-4,.
NC(COCc1ccccc1)c1csc(Nc2ccccn2)n1 (stereo not given),.,.,.,.,.,-2,.
CN1C(=O)c2cccc3c(Cl)ccc(c23)C1=O,-2,3,0,4,0,-2,.
CCOC(=O)C1=C(CCc2ccccc2)NC(=O)NC1c1cccc([N+](=O)[O-])c1 (stereo not given),6,1,1,-5,3,94*,-14
Cc1ccc(-c2csc(NC(=O)c3cc([N+](=O)[O-])ccc3N3CCOCC3)n2)cc1,2,-1,3,-6,-3,1,.
O=c1c2ccccc2sc2ccccc12,.,.,1,.,.,10,.
CCOC(=O)C1(CCOc2ccccc2)CCN(Cc2ccc(OC)c(COC)c2)CC1,-3,1,-1,1,3,74*,-9
O=C(CCN1CCc2ccccc2C(c2ccccc2)C1)c1ccc2c(c1)OCCO2 (stereo not given),6,1,2,3,-3,96*,81*
Cc1ccc(-c2n[nH]c(=S)n2/N=C/c2c(C)nn(-c3ccccc3)c2C)cc1,18,1,-6,5,-1,1,.
NS(=O)(=O)c1ccc(CCNCc2ccccc2OCc2ccc(Cl)cc2)cc1,-3,0,3,1,1,57*,-11
CCCCn1c(SCC(=O)Nc2nccs2)nc2ccccc2c1=O,4,2,2,0,0,19,.
C=CCn1c(=O)c(C(=O)NCCNCC)c(O)c2ccccc21,-8,0,-1,10,-3,4,.
CCOC(=O)c1c(C)oc2c1c(C(c1cccnc1)N1CCOCC1)c(O)c1ccccc12 (stereo not given),4,4,-1,5,0,98*,83*
O=C(CCN1CCN(c2ccccc2)CC1)Nc1ccc(Cl)cc1,2,1,1,3,-1,2,.
COc1ccc(CNC(=O)C(c2ccc(C)o2)N(Cc2cccs2)C(=O)Cc2cccs2)cc1 (stereo not given),4,3,8,12,10,77*,8
CCOC(=O)c1nnc(-c2ccc(C)cc2)nc1Sc1ccccc1Cl,3,0,6,3,-7,79*,13
c1ccc(CN2CCN(c3nc(NCc4ccco4)c4ccccc4n3)CC2)cc1,1,-1,3,-2,3,67*,30
c1ccc(Nc2nc(NCc3ccco3)c3ccccc3n2)cc1,7,1,0,12,16*,77*,6
SMILES,SKKanGAS inh,PP5 inh,IDE act,IDE inh,PP1 counter,Exocytosis inh,Exocytosis CP01
OC(c1ccc(F)cc1)c1ncc(-c2ccc3ccccc3c2)[nH]1 (stereo not given),.,.,.,.,.,-1,.
CCOc1cc(CNC(C)(C)CO)cc(Br)c1OCc1ccc(Cl)cc1Cl,7,1,7,-8,5,66*,35
CN(C)C(CNC(=O)CNC(=O)c1ccc2ccccc2c1)c1ccccc1 (stereo not given),2,3,4,3,-2,9,.
C=C(C)COc1ccc(-c2[nH]ncc2-c2ccccc2)c(O)c1,18,1,5,-7,3,85*,4
COc1ccccc1C(=O)NNC(=O)c1csc(N2CCOCC2)n1,-13,2,1,-4,-10,-4,.
COCC1CCCN(Cc2cn(Cc3ccccc3)nc2-c2cc3ccccc3o2)C1 (stereo not given),-2,0,-4,-7,-2,70*,-5
COc1ccc(NC(=O)c2ccccc2OCc2ccc(F)cc2)c(OC)c1,15,3,-3,0,3,85*,-11
Cc1ccc(NC(=O)CSc2nc(=O)n(Cc3ccncc3)c3c2CCC3)c(C)c1,-7,0,0,1,-1,59*,-4
COc1ccc(S(=O)(=O)N(C)c2ccc(C(=O)Nc3c(C)n(C)n(-c4ccccc4)c3=O)cc2)cc1,0,0,-5,-4,1,0,.
CC(=O)Oc1cccc(NC(=O)c2cccc(C(=O)Nc3cccc(OC(C)=O)c3)c2)c1,0,2,-1,2,-9,64*,-4
Cc1ccsc1C(=O)N1CCC1(C)C(=O)NS(=O)(=O)c1ccc(C#N)cc1 (stereo not given),.,.,.,.,.,-1,.
COc1ccc(F)cc1CN1CCN(c2ncnc3scc(-c4ccccc4)c23)CC1,-5,2,.,2,-4,70*,10
CC(=O)Nc1sc2c(c1C#N)CCC(C)C2 (stereo not given),-1,-1,6,-5,-8,2,.
CN(C)CCC(=O)c1ccc2c(c1)OCO2,2,6,2,1,-5,102*,103*
Nc1c(C(=O)c2ccccc2)sc2nsc(SCCN3CCCC3)c12,25,2,-24,6,2,64*,-4
CCOC(=O)COc1ccccc1C(=O)c1cnn(-c2ccccc2)c1,1,3,1,3,2,62*,-9
O=C(NCc1ccccc1)C(c1ccccc1F)n1c(=O)c(-c2ccco2)nc2ccccc21 (stereo not given),.,.,.,.,.,1,.
COC(=O)C[C@H]1C[C@H]2c3cc(NS(=O)(=O)c4ccc(OC)cc4)ccc3O[C@H]2[C@H](CO)O1,.,.,.,.,.,14,.
